In the test the target is T1, Methionyl-tRNA synthetase, putative (Leishmania donovani (strain BPK282A1)) (UniProt E9BF75).
T1 sequence (whole entry): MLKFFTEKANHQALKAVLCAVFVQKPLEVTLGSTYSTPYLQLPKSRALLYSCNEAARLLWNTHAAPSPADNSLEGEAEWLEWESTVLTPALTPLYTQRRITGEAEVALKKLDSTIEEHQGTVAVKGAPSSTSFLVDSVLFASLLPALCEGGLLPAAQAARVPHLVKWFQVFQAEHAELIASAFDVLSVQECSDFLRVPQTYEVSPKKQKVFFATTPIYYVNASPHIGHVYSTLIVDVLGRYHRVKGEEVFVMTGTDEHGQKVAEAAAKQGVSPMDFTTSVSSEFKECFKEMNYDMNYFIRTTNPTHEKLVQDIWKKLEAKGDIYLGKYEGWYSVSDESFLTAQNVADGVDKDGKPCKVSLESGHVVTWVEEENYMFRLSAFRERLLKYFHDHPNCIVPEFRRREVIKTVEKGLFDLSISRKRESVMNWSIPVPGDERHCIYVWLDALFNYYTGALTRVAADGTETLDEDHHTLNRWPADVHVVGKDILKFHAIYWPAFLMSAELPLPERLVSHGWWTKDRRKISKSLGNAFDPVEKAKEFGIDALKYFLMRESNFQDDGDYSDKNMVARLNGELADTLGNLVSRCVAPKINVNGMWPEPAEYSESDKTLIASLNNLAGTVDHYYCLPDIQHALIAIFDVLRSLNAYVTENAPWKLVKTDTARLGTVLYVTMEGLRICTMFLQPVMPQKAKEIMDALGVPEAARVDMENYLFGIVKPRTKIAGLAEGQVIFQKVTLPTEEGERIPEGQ
As to the kind of experiment: Leishmania donovani Methionine tRNA synthetase (LdMetRS):v7. Dose response assay. The class given is functional. On the set-up: conc 80 nM, time 150 minutes.

The molecule `CN(CCO)c1ccnc(Nc2ccc(F)c(F)c2)n1` had a PXC50 (BOTTOM 0.294483603, HILLSLOPE 0.87168646, MAX_EFFECT 90.28037383, TOP 97.37088088) of 5.27.

`Cn1ncc2c(NCCO)nc(Nc3cccc(Cl)c3)nc21`: the PXC50 (BOTTOM 2.482705833, HILLSLOPE 1.074607965, MAX_EFFECT 81.43133462, TOP 87.71460066) amounted to 5.07.

Under “BOTTOM 4.327233824, HILLSLOPE 1.310483513, MAX_EFFECT 62.26415094, TOP 64.55009742”, `Cn1ncc2c(NC3CCC3)nc(Nc3ccc(F)c(F)c3)nc21` yielded a PXC50 of 5.13.

`Clc1cc(Cl)cc(CNCc2ccc3[nH]ccc3c2)c1` came in with a PXC50 (BOTTOM 7.303470977, HILLSLOPE 1.421171765, MAX_EFFECT 85.85086042, TOP 90.87319761) of 4.04.

In turn, `Cn1ncc2c(NC3CCOC3)nc(Nc3ccc(F)c(F)c3)nc21` (stereo unspecified) yielded a PXC50 (BOTTOM 7.395126545, HILLSLOPE 0.941646955, MAX_EFFECT 86.79245283, TOP 90.65244752) of 5.1.

For `Clc1cc(Cl)cc(NCc2ncc[nH]2)c1`, the PXC50 (BOTTOM -1.539697056, HILLSLOPE 1.029999783, MAX_EFFECT 60.61185468, TOP 100.0) was determined as 2.93.

As for `Clc1cc(Cl)cc(NCc2cccnc2)c1`, for the setting “BOTTOM -6.720584862, HILLSLOPE 0.561777258, MAX_EFFECT 60.61185468, TOP 100.0”, the PXC50 stood at 3.18.

In turn, `NS(=O)(=O)c1cccnc1Nc1cccc(F)c1` showed a PXC50 (MAX_EFFECT 1.518026565) of less than 4.

On to `NS(=O)(=O)c1cccn2c1nc1cccnc12`, for which the PXC50 (MAX_EFFECT 1.851851852) is less than 4.

In turn, `CN(C)CCNc1nc(NCCO)c2cnn(C)c2n1` gave a PXC50 (MAX_EFFECT 2.277039848) of less than 4.

Under “MAX_EFFECT 2.803738318”, `COc1ccccc1NC(=O)Nc1cccc(O)c1` gave a PXC50 of less than 4.

Under “MAX_EFFECT 3.018867925”, `COc1ccccc1NC(=O)Nc1c[n+]([O-])ccc1OC` returned a PXC50 of less than 4.

Turning to `C[C@H](CO)Nc1nccc(Cl)n1`, the PXC50 (MAX_EFFECT 4.672897196) is less than 4.

The molecule `CN(CCO)c1nccc(Cl)n1` displayed a PXC50 (MAX_EFFECT 5.046728972) of less than 4.

Molecule `COc1ccc(Nc2ncccc2S(N)(=O)=O)cc1C(F)(F)F` registered a PXC50 (MAX_EFFECT 5.780346821) of less than 4.

As for `COc1ccccc1NC(=O)Nc1cc(C(=O)O)ccc1OC`, the PXC50 (MAX_EFFECT 5.794392523) is less than 4.

`COC(=O)c1ccc(OC)c(NC(=O)Nc2ccccc2OC)c1`: the PXC50 (MAX_EFFECT 5.794392523) was less than 4.

In turn, `Cn1c(NC(=O)Nc2ccccc2Cl)nc2ccccc21` gave a PXC50 (MAX_EFFECT 5.925925926) of less than 4.

`C[C@@H](CO)Nc1nccc(Cl)n1` showed a PXC50 (MAX_EFFECT 6.91588785) of less than 4.

`OCCCNc1ccnc(Cl)n1`: the PXC50 (MAX_EFFECT 7.32177264) was less than 4.

In turn, `COc1ccc(OC)c(NC(=O)N2CCOc3ccc(C)cc32)c1` gave a PXC50 (MAX_EFFECT 7.777777778) of less than 4.

Under “MAX_EFFECT 8.518518519”, `NS(=O)(=O)c1cccnc1Nc1cncnc1` displayed a PXC50 of less than 4.

Molecule `COc1ccccc1CNC(=O)Nc1ccccc1OC` showed a PXC50 (MAX_EFFECT 9.158878505) of less than 4.

On to `Clc1cc(Cl)cc(NCCc2ccccc2)c1`, for which, under “MAX_EFFECT 9.751434034”, the PXC50 was less than 2.7.

As for `CN(C)c1nc(NCCO)c2cnn(C)c2n1`, the PXC50 (MAX_EFFECT 10.24667932) is less than 4.

As to `Cc1cc(Nc2ncccc2S(N)(=O)=O)cc(C(F)(F)F)c1`, the PXC50 (MAX_EFFECT 10.97804391) is less than 4.

As for `Clc1cc(Cl)cc(CNC2COC2)c1`, the PXC50 (MAX_EFFECT 15.10516252) was less than 2.7.

For `COc1ccccc1NC(=O)Nc1nn(C)c2cccc(OC)c12`, the PXC50 (MAX_EFFECT 17.77777778) is less than 4.

Consider `CN1CCn2cc/c(=N\c3ccc(F)c(F)c3)nc21`, for which the PXC50 (MAX_EFFECT 18.13084112) was less than 4.

With `COc1cccc(NC(=O)N2CCOc3ccccc32)c1`, the PXC50 (MAX_EFFECT 19.53578337) is less than 4.

Regarding `Cn1ncc2c(NCCO)nc(NCCS(=O)(=O)N3CCOCC3)nc21`, the PXC50 (MAX_EFFECT 23.12138728) is less than 4.

In turn, `Clc1cc(Cl)cc(CNCc2cccnc2)c1` had a PXC50 (MAX_EFFECT 23.51816444) of less than 2.7.

`Cn1ncc2c(N3CCCCC3)nc(Nc3ccccc3)nc21`: the PXC50 (MAX_EFFECT 27.40740741) is less than 4.

The molecule `COc1ccncc1NC(=O)N1CCCc2ccccc21` gave a PXC50 (MAX_EFFECT 36.98113208) of less than 4.

Where the note is “MAX_EFFECT 36.99421965”, `Cn1ncc2c(NCCO)nc(NCCn3cccn3)nc21` registered a PXC50 of less than 4.

For the setting “MAX_EFFECT -0.759013283”, `NS(=O)(=O)c1cccnc1Nc1ccc(F)c(F)c1` returned a PXC50 of less than 4.

Molecule `Clc1cc(Cl)cc(NCc2ccccn2)c1` yielded a PXC50 (BOTTOM 0.466583915, HILLSLOPE 0.636268233, MAX_EFFECT 51.05162524, TOP 100.0) of 2.71.

`Clc1cc(Cl)cc(CNCc2ccc3[nH]ncc3c2)c1` had a PXC50 (BOTTOM 1.106249154, HILLSLOPE 1.041028332, MAX_EFFECT 65.20076482, TOP 65.36183651) of 3.99.

`Cn1ncc2c(NC3CCCC(O)C3)nc(Nc3ccc(F)c(F)c3)nc21` (stereo unspecified) came in with a PXC50 (BOTTOM 4.828241924, HILLSLOPE 1.003842691, MAX_EFFECT 77.73584906, TOP 90.35664451) of 4.76.

For `Cn1ncc2c(NCCO)nc(Nc3cccc(F)c3)nc21`, the PXC50 (BOTTOM 8.925751042, HILLSLOPE 1.252459196, MAX_EFFECT 66.66666667, TOP 81.92338456) was 4.47.

On to `C[C@H](CO)Nc1ccnc(Nc2ccc(F)c(F)c2)n1`, for which the PXC50 (BOTTOM -1.459719323, HILLSLOPE 0.865053746, MAX_EFFECT 69.36416185, TOP 100.0) turned out to be 4.44.

For the molecule `Clc1cc(Cl)cc(NCc2c[nH]cn2)c1`, the PXC50 (BOTTOM -1.936831904, HILLSLOPE 1.590281355, MAX_EFFECT 96.5583174, TOP 100.0) was determined as 3.41.

In the case of `OCCNc1ccnc(Nc2cccc(C(F)(F)F)c2)n1`, the PXC50 (BOTTOM -3.630779809, HILLSLOPE 0.738811655, MAX_EFFECT 60.88631985, TOP 100.0) was determined as 4.28.

`OCCNc1nccc(Cl)n1` had a PXC50 (MAX_EFFECT 0.560747664) of less than 4.

For the setting “MAX_EFFECT 1.851851852”, `Cn1cc(C(=O)N2CCc3ccccc32)c2ccccc21` gave a PXC50 of less than 4.

`C[C@@H](CO)Nc1ccnc(Cl)n1` came in with a PXC50 (MAX_EFFECT 3.177570093) of less than 4.

Regarding `NS(=O)(=O)c1cccnc1Nc1cccc(O)c1`, the PXC50 (MAX_EFFECT 3.333333333) was less than 4.

On to `OCCNc1ccnc(Cl)n1`, for which the PXC50 (MAX_EFFECT 3.551401869) is less than 4.

In turn, `COc1cc(NC(=O)c2cccc3cccnc23)c(OC)cc1Cl` registered a PXC50 (MAX_EFFECT 3.703703704) of less than 4.

For the molecule `Cn1ncc2c(NCCO)nc(NCCO)nc21`, the PXC50 (MAX_EFFECT 3.795066414) is less than 4.

`C[C@H](CO)Nc1ccnc(Cl)n1`: the PXC50 (MAX_EFFECT 5.046728972) is less than 4.

As to `NS(=O)(=O)c1cccnc1Nc1ccc(O)cc1`, the PXC50 (MAX_EFFECT 5.185185185) is less than 4.

Consider `C[C@H](CO)Nc1nccc(Nc2ccc(F)c(F)c2)n1`, for which the PXC50 (MAX_EFFECT 6.165703276) was less than 4.

On to `N#Cc1c(N)nc(-c2ccccc2)nc1C(F)(F)F`, for which the PXC50 (MAX_EFFECT 6.666666667) was less than 4.

In turn, `COC(=O)c1ccc(OC)c(NC(=O)N2CCCc3ccccc32)c1` had a PXC50 (MAX_EFFECT 6.79245283) of less than 4.

`NS(=O)(=O)c1cccnc1Nc1cc(O)ccn1` displayed a PXC50 (MAX_EFFECT 7.407407407) of less than 4.

Turning to `Cc1cc(CNc2cc(Cl)cc(Cl)c2)no1`, the PXC50 (MAX_EFFECT 7.456978967) was less than 2.7.

For `CN(CCO)c1nccc(Nc2ccc(F)c(F)c2)n1`, for the setting “MAX_EFFECT 7.663551402”, the PXC50 is less than 4.

Take `Cn1ncc2c(NCCO)nc(N3CCCCC3)nc21`: under “MAX_EFFECT 10.78998073”, the PXC50 was less than 4.

For `OCCCNc1nccc(Nc2ccc(F)c(F)c2)n1`, where the note is “MAX_EFFECT 15.09433962”, the PXC50 is less than 4.

For `c1ccc(-c2nc(N3CCOCC3)c3sccc3n2)cc1`, the PXC50 (MAX_EFFECT 16.2962963) is less than 4.

The record behind these values is ChEMBL document CHEMBL3988442, “University of Dundee, Small-Polar-MMV Screening Library” (2021).
